Measurements as given in article PMC8384837, “Expanding the binding specificity for RNA recognition by a PUF domain”.

How the values were obtained:
Assay in all cases: yeast three-hybrid, YBZ-1, SC-Leu-His + 0.5 mM 3-AT, 4 days
Conditions in all cases: tags: N-Gal4 AD-HA kept; label: inside an RPR1-promoter hybrid RNA with tandem MS2 sites; ssRNA
PUM1 PUF domain R3-MCG = PUM1 PUF domain R3-MCG (Homo sapiens, UniProt Q14671 828-1176, C935M;R936C;Q939G)
How it was run: (§1)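 Each repeat of the Pumilio-1 PUF domain was randomized at its three base-contacting residues, and these libraries were co-expressed from a centromeric plasmid with matching RNA elements in strain YBZ-1. After four days on SC-Leu (input) or SC-Leu-His + 0.5 mM 3-AT (selection), the repeat regions were PCR-amplified and Illumina-sequenced. The interaction score compares variant frequency between input and selection as a log change, computed in log2 with a pseudocount of 1 for absent variants.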

PUM1 PUF domain R7-QNR = PUM1 PUF domain R7-QNR (Homo sapiens, UniProt Q14671 828-1176, S1079Q;E1083R)
How it was run: as §1

PUM1 PUF domain R7-RVR = PUM1 PUF domain R7-RVR (Homo sapiens, UniProt Q14671 828-1176, S1079R;N1080V;E1083R)
How it was run: as §1

PUM1 PUF domain R5-GQA = PUM1 PUF domain R5-GQA (Homo sapiens, UniProt Q14671 828-1176, C1007G;R1008Q;Q1011A)
How it was run: as §1

PUM1 PUF domain R5-TND = PUM1 PUF domain R5-TND (Homo sapiens, UniProt Q14671 828-1176, C1007T;R1008N;Q1011D)
How it was run: as §1

PUM1 PUF domain R5-AQR = PUM1 PUF domain R5-AQR (Homo sapiens, UniProt Q14671 828-1176, C1007A;R1008Q;Q1011R)
How it was run: as §1

PUM1 PUF domain R5-PHD = PUM1 PUF domain R5-PHD (Homo sapiens, UniProt Q14671 828-1176, C1007P;R1008H;Q1011D)
How it was run: as §1

PUM1 PUF domain R4-QGA = PUM1 PUF domain R4-QGA (Homo sapiens, UniProt Q14671 828-1176, N971Q;H972G;Q975A)
How it was run: as §1

PUM1 PUF domain R8-RYK = PUM1 PUF domain R8-RYK (Homo sapiens, UniProt Q14671 828-1176, N1122R;Q1126K)
How it was run: as §1

PUM1 PUF domain R6-TWS = target: T1, PUM1 PUF domain R6-TWS (Homo sapiens, UniProt Q14671 828-1176, N1043T;Y1044W;Q1047S)
T1 sequence: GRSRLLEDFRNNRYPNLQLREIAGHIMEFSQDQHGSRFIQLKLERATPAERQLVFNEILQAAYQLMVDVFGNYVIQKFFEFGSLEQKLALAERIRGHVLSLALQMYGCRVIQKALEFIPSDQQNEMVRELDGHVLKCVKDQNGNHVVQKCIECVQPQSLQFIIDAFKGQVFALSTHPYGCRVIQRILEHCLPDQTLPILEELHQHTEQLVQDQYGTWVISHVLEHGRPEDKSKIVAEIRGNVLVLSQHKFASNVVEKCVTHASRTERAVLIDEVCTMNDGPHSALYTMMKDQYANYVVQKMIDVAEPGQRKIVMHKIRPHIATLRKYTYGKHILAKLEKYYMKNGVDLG
How it was run: as §1

GGCUAGAACUAGUGGAUCCCCCGGCGCCCGGCGGCUCGAGCCCGGGUAAGUGUAAGUAGUCUGCAUGCCGCCGGGCGCCAUGCCUGCAGGUCGACUCUAGAAAACAUG
binding signal (PUM1 PUF domain R3-MCG): 2.55 log2 enrichment (interaction score)

GGCUAGAACUAGUGGAUCCCCCGGCGCCCGGCGGCUCGAGCCCGGGUAAGUCUAAAUAGUCUGCAUGCCGCCGGGCGCCAUGCCUGCAGGUCGACUCUAGAAAACAUG
binding signal (PUM1 PUF domain R7-QNR): 3.58 log2 enrichment (interaction score) | binding signal (PUM1 PUF domain R7-RVR): 0.98 log2 enrichment (interaction score)

GGCUAGAACUAGUGGAUCCCCCGGCGCCCGGCGGCUCGAGCCCGGGUAAGUGUUAAUAGUCUGCAUGCCGCCGGGCGCCAUGCCUGCAGGUCGACUCUAGAAAACAUG
binding signal (PUM1 PUF domain R5-GQA): 2.64 log2 enrichment (interaction score) | binding signal (PUM1 PUF domain R5-TND): 2.81 log2 enrichment (interaction score) | binding signal (PUM1 PUF domain R5-AQR): 3.22 log2 enrichment (interaction score) | binding signal (PUM1 PUF domain R5-PHD): 3.76 log2 enrichment (interaction score)

GGCUAGAACUAGUGGAUCCCCCGGCGCCCGGCGGCUCGAGCCCGGGUAAGUGUCAAUAGUCUGCAUGCCGCCGGGCGCCAUGCCUGCAGGUCGACUCUAGAAAACAUG
binding signal (PUM1 PUF domain R5-AQR): 5.35 log2 enrichment (interaction score)

GGCUAGAACUAGUGGAUCCCCCGGCGCCCGGCGGCUCGAGCCCGGGUAAGUGUACAUAGUCUGCAUGCCGCCGGGCGCCAUGCCUGCAGGUCGACUCUAGAAAACAUG
binding signal (PUM1 PUF domain R4-QGA): 2.09 log2 enrichment (interaction score)

GGCUAGAACUAGUGGAUCCCCCGGCGCCCGGCGGCUCGAGCCCGGGUAAGUGUAUAUAGUCUGCAUGCCGCCGGGCGCCAUGCCUGCAGGUCGACUCUAGAAAACAUG
binding signal (PUM1 PUF domain R4-QGA): 2.73 log2 enrichment (interaction score)

GGCUAGAACUAGUGGAUCCCCCGGCGCCCGGCGGCUCGAGCCCGGGUAAGCGUAAAUAGUCUGCAUGCCGCCGGGCGCCAUGCCUGCAGGUCGACUCUAGAAAACAUG
binding signal (PUM1 PUF domain R8-RYK): 7.26 log2 enrichment (interaction score)

GGCUAGAACUAGUGGAUCCCCCGGCGCCCGGCGGCUCGAGCCCGGGUAAGUGAAAAUAGUCUGCAUGCCGCCGGGCGCCAUGCCUGCAGGUCGACUCUAGAAAACAUG
binding signal (PUM1 PUF domain R6-TWS): 5.32 log2 enrichment (interaction score)

GGCUAGAACUAGUGGAUCCCCCGGCGCCCGGCGGCUCGAGCCCGGGUAAGUGUAAAUAGUCUGCAUGCCGCCGGGCGCCAUGCCUGCAGGUCGACUCUAGAAAACAUG
binding signal (PUM1 PUF domain R6-TWS): 2.56 log2 enrichment (interaction score)

GGCUAGAACUAGUGGAUCCCCCGGCGCCCGGCGGCUCGAGCCCGGGUAAGUUUAAAUAGUCUGCAUGCCGCCGGGCGCCAUGCCUGCAGGUCGACUCUAGAAAACAUG
binding signal (PUM1 PUF domain R7-RVR): 4.32 log2 enrichment (interaction score)
